Measurements: PubChem BioAssay (NCATS)
Results filed as inconclusive are left out. Where a call stands in place of a potency, no number is given. Activity calls are given as the source filed them. The call rests on the fitted dose curve; in most records, active means well fitted curve in the direction sought with a large enough effect; inconclusive means small, poorly fitted or top-dose-only effect, or another doubt; inactive means no such curve, though single readings can be large; an effect the other way counts as inactive or inconclusive.

System: Zika virus NS2B-NS3 protease
Assay: Primary screen GU AMC qHTS for Zika virus inhibitors (AID 1347154); further: nearly all actives have a fitted effect of over 70% in size
Settings: Zika NS2B-NS3 unlinked protease, AMC fluorogenic substrate; series mostly up to 54.1 µM
In short: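 Unlinked Zika NS2B hydrophilic domain/NS3 protease domain noncovalent complex (25 nM final) in 10 mM Tris-HCl pH 8.0, 0.01% Tween 20, with AMC peptide substrate. Fluorescence (ex 340, em 450 nm) change over 15 min, room temperature; percent inhibition fitted to 4-parameter Hill equation.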

Row | SMILES | Potency
1 | CC(N)Cc1c[nH]c2ccc(O)cc12 (stereo not drawn) | inactive
2 | NC(C(=O)O)c1cc(=O)[nH]o1 (stereo not drawn) | inactive
3 | CCCN(CCC)C1CCc2cccc(O)c2C1 (stereo not drawn) | inactive
4 | N[C@@H](Cn1oc(=O)[nH]c1=O)C(=O)O | inactive
5 | O=[N+]([O-])c1ccc2nc(N3CCNCC3)ccc2c1 | inactive
6 | CCCN(CCC)[C@@H]1CCc2cccc(O)c2C1 | inactive
7 | C[N+]1(C)CCN(c2ccccc2)CC1 | inactive
8 | CCNC(=O)[C@H]1O[C@@H](n2cnc3c(N)ncnc32)[C@H](O)[C@@H]1O | inactive
9 | COC(=O)N1CCN(C(=O)Cc2ccc(Cl)c(Cl)c2)C(CN2CCCC2)C1 (stereo not drawn) | inactive
10 | c1ccc2c(c1)[I+]c1ccccc1-2 | inactive
11 | Oc1ccc2c3c1O[C@H]1c4[nH]c5ccccc5c4C[C@@]4(O)C(C2)N(CC2CC2)CCC314 (stereo partly drawn) | inactive

System: not listed separately
Assay: Confirmatory screen GU Rhodamine qHTS for Zika virus inhibitors qHTS (AID 1347157); further: nearly all actives have a fitted effect of over 70% in size; further: potency means the concentration at half of the fitted maximal effect
Settings: purified enzyme assay, Rhodamine110 substrate fluorescence, 15 min; series mostly up to 114 µM
In short: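 Unlinked NS2B/NS3, 25 nM; Rhod110 peptide, 1.5 microM; compounds, up to 114 microM. Reaction run 15 min at RT in 10 mM Tris-HCl pH 8.0, 0.01% Tween 20; kinetic fluorescence change fitted with a 4-parameter Hill model.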

Row | SMILES | Potency
12 | COc1c(C(C)C)cc2c(c1O)[C@@]1(C(=O)O)CCCC(C)(C)C1CC2 (stereo partly drawn) | 6.85 µM (active)
13 | CCCCCOc1cc2c(cc1-c1cc(/C=C/C(=O)O)ccc1O)C(C)(C)CCC2(C)C | 1.75 µM (active)
14 | CCN1CC2(COC)C3[C@@H](OC)C4C1C3(C1C[C@]3(O)[C@H](OC(=O)c5ccccc5)C1[C@]4(OC(C)=O)[C@@H](O)[C@@H]3OC)[C@H](OC)C[C@H]2O (stereo partly drawn) | inactive
15 | COC(=O)C1(C)CCC(O)C2(C)c3cc(O)c(C(C)C)cc3C(O)C(OC(C)=O)C12 (stereo not drawn) | 24.2 µM (active)
16 | Oc1cc(Cl)c(Cl)cc1Cl | inactive

System: Zika virus NS2B-NS3 protease (unlinked complex)
Assay: Primary screen GU Rhodamine qHTS for Zika virus inhibitors: Unlinked NS2B-NS3 protease assay (AID 1347159); further: nearly all actives have a fitted effect of over 60% in size; further: potency means the concentration at half of the fitted maximal effect
Settings: Recombinant ZIKV NS2B-NS3 protease, Rhodamine110 substrate fluorescence; series mostly up to 107 µM
In short: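 In dose–response format, inhibition of unlinked protease (25 nM) was measured with 1.5 microM bis-peptide Rhodamine110 substrate. Aprotinin served as the intraplate control.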

Row | SMILES | Potency | activity change, negative = inhibition
17 | CC(C)[C@@H](CN1CC[C@@](C)(c2cccc(O)c2)[C@@H](C)C1)NC(=O)[C@H]1Cc2ccc(O)cc2CN1 | inactive | –
18 | CC(CCc1ccc(O)cc1)O[C@@H]1O[C@H](CO[C@H]2OC[C@](O)(CO)[C@H]2O)[C@@H](O)[C@H](O)[C@H]1O (stereo partly drawn) | inactive | –
19 | COC1CC(OC2CCC3(C)C(CCC4C3CCC3(C)C(C5=CC(=O)OC5)C(OC(C)=O)CC43O)C2)OC(C)C1OC1OC(CO)C(O)C(O)C1O (stereo not drawn) | inactive | –
20 | COc1c(C(C)C)cc2c(c1O)[C@@]1(C(=O)O)CCCC(C)(C)C1CC2 (stereo partly drawn) | 6.31 µM (active) | –
21 | C=CC(C)(O)CC/C=C(\C)C(=O)O[C@H]1[C@H](O)[C@@H](CO)O[C@@H](OC(=O)[C@]23CCC(C)(C)CC2C2=CCC4[C@@]5(C)CC[C@H](O[C@@H]6O[C@H](CO[C@@H]7OC[C@H](O)[C@H](O)[C@H]7O[C@@H]7OC[C@@H](O)[C@H](O)[C@H]7O)[C@@H](O)[C@H](O)[C@H]6O)C(C)(C)C5CC[C@@]4(C)[C@]2(C)CC3)[C@@H]1OC1OC(C)C(O[C@@H]2OC[C@@H](O)[C@H](O[C@@H]3OC[C@@H](O)[C@H](O)[C@H]3O)[C@H]2O)C(O)C1O (stereo partly drawn) | – | 50.7% [at 19.1 µM] (inactive)
22 | C/C=C(\C)C(=O)OC1C(C)OC(OC2C(C)OC(OC3CCC4(C)C(=CCC5C4CCC4(C)C(C(C)OC6OC(COC7OC(CO)C(O)C(O)C7O)C(O)C(O)C6O)CCC54O)C3)CC2OC)C(O)C1OC (stereo not drawn) | inactive | –
23 | CC1=C2C(=O)C3[C@@H](CC=C4C[C@@H](O)CC[C@@]43C)[C@@H]2CC[C@]12O[C@@H]1C[C@H](C)CN[C@H]1[C@H]2C (stereo partly drawn) | inactive | –
24 | CCCCCOc1cc2c(cc1-c1cc(/C=C/C(=O)O)ccc1O)C(C)(C)CCC2(C)C | 2.51 µM (active) | –
25 | COC(=O)[C@@]12C(=O)C(C)C(=O)[C@]1(C)C(C)=C[C@H]1[C@]3(C=O)CC[C@H](OC(C)=O)C(C)(C)[C@H]3CC[C@@]12C (stereo partly drawn) | inactive | –
26 | CC(N)Cc1c[nH]c2ccccc12 (stereo not drawn) | inactive | –
27 | CCc1[nH]c2ccc(OC)cc2c1CCN(C)C | inactive | –
28 | Cc1cc(C(=O)CN2CCCC2)c(C)n1-c1ccc(F)cc1 | inactive | –
29 | COC1=CC(=O)O[C@@H](CCc2ccccc2)C1 | inactive | –
30 | CN1[C@H]2C[C@H](OC(=O)[C@H](CO)c3ccccc3)C[C@@H]1[C@@H](O)C2 | inactive | –
31 | OC1(c2ccc(Cl)cc2)c2ccccc2C2=NCCN21 (stereo not drawn) | inactive | –
32 | CC(C)(C)c1cc(C(C)(C)C)c2c(c1)C(O)(C(F)(F)F)C(=O)O2 (stereo not drawn) | 7.94 µM (active) | –
33 | Clc1ccc(OCC2=NCCN2)cc1Cl | inactive | –
34 | COc1cc2c(cc1OC)[C@@]13CCN4CC5=CCO[C@H]6CC(=O)N2[C@H]1[C@H]6[C@H]5C[C@H]43 | inactive | –
35 | CCC(C)(C#N)O[C@@H]1O[C@H](CO)[C@@H](O)[C@H](O)[C@H]1O (stereo partly drawn) | inactive | –
36 | CN(C)CCc1c[nH]c2ccc(CN3CCN(C)S3(=O)=O)cc12 | inactive | –
37 | CC[C@H]1CN2CC[C@H]1C[C@H]2[C@H](O)c1ccnc2ccc(OC)cc12 | inactive | –

System: Zika virus NS2B-NS3 protease (linked construct)
Assay: Primary screen NINDS Rhodamine qHTS for Zika virus inhibitors (AID 1347160); further: nearly all actives have a fitted effect of over 55% in size; further: potency means the concentration at half of the fitted maximal effect
Settings: purified NS2B-NS3 protease, Rhodamine110 substrate fluorescence; series mostly up to 57.1 µM
In short: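 Each compound, titrated, sat 15 min with 25 nM linked protease before 1.5 microM Rhodamine110 substrate went in. Fluorescence gain over the next 15 min, in pH 8.0 Tris with Tween 20, gave Hill-fitted curves.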

Row | SMILES | Potency | activity change, negative = inhibition
38 | CC(C)[C@@H](CN1CC[C@@](C)(c2cccc(O)c2)[C@@H](C)C1)NC(=O)[C@H]1Cc2ccc(O)cc2CN1 | inactive | –
39 | CC(CCc1ccc(O)cc1)O[C@@H]1O[C@H](CO[C@H]2OC[C@](O)(CO)[C@H]2O)[C@@H](O)[C@H](O)[C@H]1O (stereo partly drawn) | inactive | –
40 | COC1CC(OC2CCC3(C)C(CCC4C3CCC3(C)C(C5=CC(=O)OC5)C(OC(C)=O)CC43O)C2)OC(C)C1OC1OC(CO)C(O)C(O)C1O (stereo not drawn) | inactive | –
41 | COc1c(C(C)C)cc2c(c1O)[C@@]1(C(=O)O)CCCC(C)(C)C1CC2 (stereo partly drawn) | inactive | –
42 | C=CC(C)(O)CC/C=C(\C)C(=O)O[C@H]1[C@H](O)[C@@H](CO)O[C@@H](OC(=O)[C@]23CCC(C)(C)CC2C2=CCC4[C@@]5(C)CC[C@H](O[C@@H]6O[C@H](CO[C@@H]7OC[C@H](O)[C@H](O)[C@H]7O[C@@H]7OC[C@@H](O)[C@H](O)[C@H]7O)[C@@H](O)[C@H](O)[C@H]6O)C(C)(C)C5CC[C@@]4(C)[C@]2(C)CC3)[C@@H]1OC1OC(C)C(O[C@@H]2OC[C@@H](O)[C@H](O[C@@H]3OC[C@@H](O)[C@H](O)[C@H]3O)[C@H]2O)C(O)C1O (stereo partly drawn) | – | 33.2% [at 10.7 µM] (inactive)
43 | C/C=C(\C)C(=O)OC1C(C)OC(OC2C(C)OC(OC3CCC4(C)C(=CCC5C4CCC4(C)C(C(C)OC6OC(COC7OC(CO)C(O)C(O)C7O)C(O)C(O)C6O)CCC54O)C3)CC2OC)C(O)C1OC (stereo not drawn) | inactive | –
44 | CC1=C2C(=O)C3[C@@H](CC=C4C[C@@H](O)CC[C@@]43C)[C@@H]2CC[C@]12O[C@@H]1C[C@H](C)CN[C@H]1[C@H]2C (stereo partly drawn) | inactive | –
45 | CCCCCOc1cc2c(cc1-c1cc(/C=C/C(=O)O)ccc1O)C(C)(C)CCC2(C)C | 3.16 µM (active) | –
46 | COC(=O)[C@@]12C(=O)C(C)C(=O)[C@]1(C)C(C)=C[C@H]1[C@]3(C=O)CC[C@H](OC(C)=O)C(C)(C)[C@H]3CC[C@@]12C (stereo partly drawn) | inactive | –
47 | CC(N)Cc1c[nH]c2ccccc12 (stereo not drawn) | inactive | –
48 | CCc1[nH]c2ccc(OC)cc2c1CCN(C)C | inactive | –
49 | Cc1cc(C(=O)CN2CCCC2)c(C)n1-c1ccc(F)cc1 | inactive | –
50 | COC1=CC(=O)O[C@@H](CCc2ccccc2)C1 | inactive | –
51 | CCN1CC2(COC)C3[C@@H](OC)C4C1C3(C1C[C@]3(O)[C@H](OC(=O)c5ccccc5)C1[C@]4(OC(C)=O)[C@@H](O)[C@@H]3OC)[C@H](OC)C[C@H]2O (stereo partly drawn) | inactive | –
52 | CN1[C@H]2C[C@H](OC(=O)[C@H](CO)c3ccccc3)C[C@@H]1[C@@H](O)C2 | inactive | –
53 | OC1(c2ccc(Cl)cc2)c2ccccc2C2=NCCN21 (stereo not drawn) | inactive | –
54 | CC(C)(C)c1cc(C(C)(C)C)c2c(c1)C(O)(C(F)(F)F)C(=O)O2 (stereo not drawn) | 12.6 µM (active) | –
55 | Clc1ccc(OCC2=NCCN2)cc1Cl | inactive | –
56 | COc1cc2c(cc1OC)[C@@]13CCN4CC5=CCO[C@H]6CC(=O)N2[C@H]1[C@H]6[C@H]5C[C@H]43 | inactive | –
57 | CCC(C)(C#N)O[C@@H]1O[C@H](CO)[C@@H](O)[C@H](O)[C@H]1O (stereo partly drawn) | inactive | –
58 | CN(C)CCc1c[nH]c2ccc(CN3CCN(C)S3(=O)=O)cc12 | inactive | –
